According to PubChem BioAssay (NCI):
Compounds without any hit were thinned out: in the full panel of roughly 83,000, 20% have a hit.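 Percent growth is the endpoint: 0 to 100 indicates growth inhibition (40 means 60% inhibition), 0 means no net growth, and negative values indicate cell death.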 A number with no mark means an inactive call. Calls of active or inactive are those of the source. The calls were made as follows: active = growth percent below 10; inactive = the rest.

Columns and labels:
Experiment in all cases: NCI-60 one-dose screen, 48 h (100 = growth as untreated, 0 = no growth, -100 = all killed)
Settings in all cases: 10 µM unless noted
RPMI-8226 leukemia = test system: RPMI-8226 leukemia
OVCAR-8 ovarian = test system: OVCAR-8 ovarian
OVCAR-5 ovarian = test system: OVCAR-5 ovarian
OVCAR-4 ovarian = test system: OVCAR-4 ovarian
SK-OV-3 ovarian = test system: SK-OV-3 ovarian
IGROV1 ovarian = test system: IGROV1 ovarian
OVCAR-3 ovarian = test system: OVCAR-3 ovarian
HS 578T breast = test system: HS 578T breast
NCI/ADR-RES ovarian = test system: NCI/ADR-RES ovarian

SMILES	growth (RPMI-8226 leukemia)	growth (OVCAR-8 ovarian)	growth (OVCAR-5 ovarian)	growth (OVCAR-4 ovarian)	growth (SK-OV-3 ovarian)	growth (IGROV1 ovarian)	growth (OVCAR-3 ovarian)	growth (HS 578T breast)	growth (NCI/ADR-RES ovarian)
COc1ccc(C(=O)/C=C/c2cccnc2)cc1S(N)(=O)=O	-7.06% (active)	17.6%	77.2%	91.7%	88.1%	59.5%	17%	89.9%	69.1%
C=C1CC[C@@H]2[C@]3(C)COC(c4cn[nH]c4-c4ccc(Br)cc4)O[C@@H]3CC[C@@]2(C)[C@@H]1C/C=C1/C(=O)OCC1O (stereo partly specified)	3.94% (active)	-9.48% (active)	-75.9% (active)	8.76% (active)	-31.8% (active)	-44.9% (active)	-78.9% (active)	19.1%	-40% (active)
COc1cc2c(c(OC)c1OC)C(=O)CC(c1cccc(NC(=O)[C@@H](N)CC(C)C)c1)O2 (stereo partly specified)	108%	94.9%	112%	102%	109%	107%	97.9%	88.4%	99.8%
COc1ccc(C(=O)/C=C/c2ccc(Cl)c(Cl)c2)cc1S(N)(=O)=O	-6.75% (active)	-45.3% (active)	10.7%	34.6%	52.5%	11.1%	-23.5% (active)	86.9%	14.8%
CC12CC[C@@H]3[C@]4(C)COC(c5cn[nH]c5-c5ccc(Br)cc5)O[C@@H]4CC[C@@]3(C)[C@@H]1CC(C1=CCOC1=O)O2 (stereo partly specified)	24.9%	62.6%	81.5%	36.1%	73.5%	50.3%	56%	55.6%	51.9%
COCOc1ccc2c(=O)c(C)c(C(=O)N[C@@H](Cc3ccccc3)C(O)C(=O)NCCc3ccc(OC)cc3)oc2c1 (stereo partly specified)	100%	107%	116%	122%	113%	122%	120%	104%	107%
NS(=O)(=O)c1ccc(-n2cc(-c3cccc(NC(=O)c4cc(Cl)cc(Cl)c4)c3)nn2)cc1	92.6%		81.2%	73.6%		101%	48.2%	89.2%	92.7%
Cc1c(C(=O)NNC(=O)c2ccc(Cl)cc2)nnn1-c1ccc(Cl)cc1	95.7%	104%		92.4%	82.3%	106%	114%		91.3%
COc1ccc(C(=O)/C=C/c2ccccc2Br)cc1S(N)(=O)=O	-9.4% (active)		-6.5% (active)	35.2%	69.8%	38.5%	-56.5% (active)	47%	16.1%
N#Cc1ccc(/C=N/NC(=O)c2[nH]c3ccc(Br)cc3c2-c2ccccc2)o1	3.55% (active)	-21.9% (active)	15.9%	35%	44%	13.9%	14.6%		-40.9% (active)
COc1cc(NC(=O)c2cccc(C3CCc4c(cc(OC)c(OC)c4OC)O3)c2)cc(OC)c1OC (stereo unspecified)	16.2%	5.15% (active)	51.4%	31.6%	32.4%	13.8%	7.51% (active)		16.9%
CN(C)c1nc(NCCNS(=O)(=O)c2ccc(C3=Nc4c(N)nc(N)nc4NC(c4ccc(F)cc4)C3)cc2)nc(Nc2ccc(F)cc2)n1 (stereo unspecified)	-6.35% (active)	43.5%	78.2%	40.8%	73.4%	38.6%	40.9%		98%
Clc1cccc(N/N=C/c2c[nH]c3ccc(Br)cc23)n1	1.81% (active)	42%		61%	25.3%	-33.2% (active)	18.6%	32.9%	2.49% (active)
CN(C)c1nc(NCCNS(=O)(=O)c2ccc(C(=O)/C=C/c3ccc(C(F)(F)F)cc3)cc2)nc(Nc2ccc(F)cc2)n1	0.159% (active)	-62.1% (active)		11.6%	66%	-40.6% (active)	-86.7% (active)		-54.3% (active)
NC(=S)Nc1cccc(NC(N)=S)c1	109%	94%		94.6%	126%	97.5%	88.5%	105%	97.6%
c1ccc(-c2csc(Nc3cccc(Nc4nc(-c5ccccc5)cs4)c3)n2)cc1	49.3%		64.5%	37.6%	97.5%	34.1%	53.2%	56.5%	26.1%

SMILES	growth (RPMI-8226 leukemia)	growth (OVCAR-8 ovarian)	growth (OVCAR-5 ovarian)	growth (OVCAR-4 ovarian)	growth (SK-OV-3 ovarian)	growth (IGROV1 ovarian)	growth (OVCAR-3 ovarian)	growth (HS 578T breast)	growth (NCI/ADR-RES ovarian)
CSc1ccc(C(=O)Nc2ccc3nn(/C(C#N)=C/c4ccccn4)nc3c2)cc1	-42.5% (active)	-1.48% (active)	-86.2% (active)	15.8%	30.8%	-83% (active)	-92.6% (active)		2.33% (active)
COc1ccc(C(=O)/C=C/c2ccc3ccccc3c2)cc1S(N)(=O)=O	-17.5% (active)	-60.6% (active)		32.5%	22.5%	-8.23% (active)	-41.9% (active)	68.8%	18.9%
COc1ccc(-c2nnc3ccc(N/N=C/c4ccc(C)cc4)nn23)cc1	94%		115%	36.9%	79.8%	100%	15.6%	29.1%	25.8%
CC1(C)CC[C@]2(C(=O)O)CC[C@]3(C)C(=CCC4[C@@]5(C)C[C@@H](O)[C@@H]6OC(c7cccc(Br)c7)OC[C@@]6(C)C5CC[C@]43C)C2C1 (stereo partly specified)	18.9%	40%	67.5%	52.4%	101%	66.7%	34.9%	65.3%	40.6%
C#CCOc1cc(N(CC)CC)ccc1C(C(=O)NC(C)(C)C)N(C(=O)C1CCc2cc(F)ccc2O1)c1cc(C)cc(C)c1 (stereo unspecified)	17.6%	34.1%	49.7%	36.8%	46.7%	61.9%	30.5%	53.7%	41.9%
COc1cccc(/C=C/C(=O)c2ccc(OC)c(S(N)(=O)=O)c2)c1	-9.86% (active)	10.5%		57.7%	67.8%	42.1%	16.3%	91.6%	13.3%
O=C(/C=C/c1cccc(OCc2ccc(F)cc2)c1)c1nc2ccccc2[nH]1	-50.4% (active)	83.2%	122%	62.5%		93.5%	68.2%		72.5%
O=C(NNc1nc2cc(F)ccc2n2c(CN3CCCCC3)ccc12)c1cnccn1	-2.84% (active)	-84% (active)	-69.5% (active)	-45.5% (active)	-63.7% (active)	-3.63% (active)	-45.9% (active)		-31.5% (active)
O=C(O)c1ccc(-c2ccc(/C=N/NC(=O)c3[nH]c4ccc(Br)cc4c3-c3ccccc3)s2)cc1	12.1%	20.2%	35.5%	22.5%	16.8%	14.7%	2.13% (active)		19.9%
COc1ccc(NC(=O)Nc2ccc(OCc3ccc(F)cc3)cc2)cc1	88.7%	40.2%	72.9%	20%		78.1%	58.5%	29.4%	51.2%
CN1CCN(c2ccc3c(c2)nc(NNC(=O)c2ncccn2)c2cccn23)CC1	28.4%		-62.9% (active)	-41.7% (active)	-13.2% (active)	11.3%	-22.8% (active)	26.5%	4.15% (active)
N#Cc1c(-c2cccc(Cl)c2Cl)cc(-c2ccc3ccccc3c2)[nH]c1=O	68.3%	41.5%	77.4%	4.49% (active)	99.7%	65.1%	31.6%		42.4%
COc1cc(-c2cc(-c3cccc(OCC(=O)O)c3)[nH]c(=O)c2C#N)cc(OC)c1OC	98.6%	102%	96.8%	98.2%	100%	109%	110%		104%
COc1ccc(C(=O)Nc2n[nH]c(Nc3ccccc3)c2C#N)cc1	133%	111%	97.6%	118%	119%	105%	111%		109%
COc1cc2c(c(OC)c1OC)C(=O)CC(c1cccc(NC(=O)c3cccc(NC(=O)[C@H](C)NC(=O)OC(C)(C)C)c3)c1)O2 (stereo partly specified)	36.5%	28.2%	123%	51.8%		65.3%	52.9%	73.6%	80%
NS(=O)(=O)c1ccc(-n2cc(-c3cccc(NC(=O)c4ccc(Cl)c(C(F)(F)F)c4)c3)nn2)cc1	46.3%	-60.8% (active)	28.6%	44.7%	55.7%	58.6%	-4.74% (active)	32.1%	78.2%
